# MPTP inh: blocks calcium-induced mitochondrial swelling | isolated mouse mitochondria, Ca2+ swelling absorbance, 30 min | inhibition, % at 10 µM | 1.4% of 360,000 active;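 active = inhibition of 50% or more, scaled per plate between neutral and stimulator controls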;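 note: 0% = DMSO wells given calcium and 100% = 1 mM EGTA wells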
# NadD block: blocks S. aureus nicotinate mononucleotide adenylyltransferase | purified NadD enzyme, colorimetric absorbance read-out | inhibition, % at 20 µM | 0.78% of 360,000 active; in the data active = inhibition above about 26%
# aDG glyco up: alpha-DG glycosylation activation; activation, % at 10 µM; Pro5-aDG cells, alpha-DG glycosylation AlphaScreen (IIH6); 0% Pro5, 100% B10-LARGE cell signal; 0.22% of 360,000 active;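 active = activation of at least 8% versus controls, or a plate z-score of at least 8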;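 note: Pro5 are CHO cells carrying HIG-tagged alpha-DG that lacks glycosylation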
# H9c2 TAG inh: inhibitors of triacylglycerol accumulation; H9c2 cells, Nile Red lipid (TAG) fluorescence; cells loaded with 200 µM oleic acid; AID 651582; inhibition, % at 12.5 µM; 0.66% of 230,000 active;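 active = pattern-corrected inhibition of lipid staining of at least 50% with the nuclear-stain viability signal not falling by more than 50%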;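 note: 0% = DMSO wells and 100% = triacsin C control wells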
# NadD inh conf: confirmation of Staphylococcus aureus NadD inhibitors | purified S. aureus NadD, colorimetric enzyme assay | shares compounds with NadD block | 13% of 2,000 active | inhibition, % at 20 µM; in the data active = inhibition mostly above about 42%, no sharp cut-off; inactive = mostly below about 42%
# An asterisk follows results filed as active; · = no result given. A selection: hits, their analogues and other compounds. The true share with any hit is near 2.7%.
SMILES,MPTP inh,NadD block,aDG glyco up,H9c2 TAG inh,NadD inh conf
CC(=O)N(C(C)=O)c1ncn(C)c1S(=O)(=O)Nc1ccccc1,-2.4,-5.7,-0.1,-16.3,·
CCCCCCN1C[C@H](n2cc(-c3ccc(F)cc3)nn2)[C@@H](O)C[C@@H]1c1ccc(C)cc1,1.0,2.1,0.0,1.8,·
Cc1ccc2c(c1)c1c(c(=O)n(-c3ccccc3C)c(=O)n1CC(=O)NCC1CCCO1)n2C (configuration not stated),0.4,8.3,0.0,·,·
O=C(N/N=C/c1ccccn1)c1cc(-c2ccc(Br)cc2)nc2ccccc12,1.6,32.0*,-0.3,42.9,6.5
N/C(=N\N=C\c1ccnc2ccccc12)SC1CC(=O)N(c2ccc(Br)cc2)C1=O (configuration not stated),1.7,46.4*,-0.2,·,7.4
Cc1ccc([N+](=O)[O-])cc1-c1ccc(/C=N/NC(=O)c2cc3c(ccc4ccccc43)o2)o1,3.1,32.7*,-0.1,·,-4.9
O=[N+]([O-])c1ccc2[nH]c(=S)[nH]c2c1,-2.8,4.7,-0.1,7.3,·
O=c1cc(CN2CCN(c3cccc(Cl)c3)CC2)c2cc(O)c(-c3ccccc3)cc2o1,-0.1,38.9*,0.0,7.1,4.3
COc1ccc(Cl)cc1C(=O)NNC(=S)NC(=O)c1cc(-c2ccc(Cl)cc2)nc2ccccc12,42.8,71.9*,0.3,10.2,17.9
CC(=O)c1ccc(OCCCC(=O)OCC(=O)N2CCN(S(=O)(=O)c3ccc(C)cc3C)CC2)cc1,-1.0,-2.0,-0.3,-10.3,·
O=C(NCc1cccc(C(F)(F)F)c1)c1cccc2c1C(=O)c1ccc(N3CCC(Cc4ccccc4)CC3)cc1S2(=O)=O,0.3,22.9,1.1,-31.2,·
Cc1noc(C)c1C(=O)N1CCC1(C)C(=O)NS(=O)(=O)c1ccccc1C(F)(F)F (configuration not stated),-1.0,4.9,-0.2,2.9,·
O=c1[nH]c(Cn2nnc(-c3ccccc3)n2)nc2scc(-c3ccccc3)c12,5.5,30.4*,0.7,-15.9,20.7
Cc1ccc(S(=O)(=O)c2c(N)n(/N=C/c3ccco3)c3nc4ccccc4nc23)cc1,2.7,25.0,0.1,·,·
CCOC(=O)c1cnc(-n2nc(C)cc2C)nc1NNc1nc(-c2ccccc2)cc(-c2ccccc2)n1,20.3,34.9*,0.6,·,3.8
O=C1Nc2ccccc2C(=O)N(c2ccc3c(c2)OCCO3)C1C(=O)NC1CC1 (configuration not stated),5.3,·,-0.2,·,·
O=C(c1ccc(Cl)c(S(=O)(=O)Nc2ccccc2C(=O)N2CCc3ccccc3C2)c1)N1CCc2ccccc2C1,8.7,46.9*,0.1,·,32.9
O=C(Nc1ccc2oc(-c3cccc4ccccc34)nc2c1)c1ncn[nH]1,-3.2,26.8*,0.2,-16.9,-1.6
O=C(c1ccco1)N1N=C(c2ccco2)CC1c1ccc(Cl)cc1Cl (configuration not stated),-0.6,30.5*,0.1,-13.2,-0.2
COc1ccc(C2(SCC(N)C(=O)O)c3ccccc3-c3ccccc32)cc1 (configuration not stated),-2.6,36.4*,-0.1,-4.4,30.1
CCCCC1(CC)SCC(=O)NC1=O (configuration not stated),2.6,5.1,-0.1,-1.2,·
CCN(CC)C(=O)COC(=O)c1cc(-c2ccco2)nc2ccccc12,-0.2,31.2*,-0.4,-12.8,21.3
CC(C)C1Cc2[nH]c(=S)[nH]c(=O)c2C(c2ccc(F)cc2)O1 (configuration not stated),-1.4,2.5,-0.2,·,·
Clc1ccc(C(Cn2ccnc2)OCc2c(Cl)cccc2Cl)c(Cl)c1 (configuration not stated),1.3,33.4*,0.2,-16.0,21.2
COc1ccc(NC(=O)C2c3ccccc3OCC(=O)N2CC(F)(F)F)cc1 (configuration not stated),0.6,-0.7,-0.1,·,·
SMILES,MPTP inh,NadD block,aDG glyco up,H9c2 TAG inh,NadD inh conf
COc1cc2nc(N(CCCN(C)C)C(=O)c3ccc(S(=O)(=O)N4CCc5ccccc54)cc3)sc2cc1OC,34.1,33.7*,0.3,27.1,20.8
N#CC/C(N)=N/Nc1nc2ccccc2nc1Cc1ccccc1,1.8,34.2*,-0.3,·,12.1
Cc1cccc(-c2nnn3c2nc(NCCc2ccc(S(N)(=O)=O)cc2)c2ccccc23)c1,-0.3,34.2*,0.0,·,11.1
COc1ccc(NS(=O)(=O)c2cccc(C(=O)N/N=C/c3cn(-c4ccccc4)nc3-c3ccc(OC)cc3)c2)cc1,2.6,10.9,-0.3,44.3,·
Nc1ccccc1C(=O)NNC1=C(C(=O)C(F)(F)F)CCC1,20.9,2.9,-0.3,-5.7,·
CC(C)C[C@H]1CNC(=S)N1CC1CCCN1C[C@H](Cc1ccccc1)N1C[C@H](Cc2ccc(O)cc2)N(CC2CCCCC2)C1=S (some centres not stated),1.4,32.3*,1.2,100.6,-1.2
N#Cc1c(NC(=O)c2ccccc2)sc2c1CCCCC2,12.0,-26.8,-0.2,·,·
CC(C)C[C@@H](CN1CCC[C@H]1CN1C(=O)C(=O)NC[C@@H]1Cc1ccc(O)cc1)N1C[C@H](Cc2ccccc2)N(CC2CCCCCC2)C(=O)C1=O,-3.8,38.1*,-0.1,·,31.7
CC(C)C[C@H]1CNC(=S)N1C[C@H]1CCCN1C[C@H](Cc1ccccc1)N1C[C@H](Cc2ccc(O)cc2)N(CC2CCCCCC2)C1=S,5.9,42.3*,1.1,·,-11.9
Nc1ncnc2oc(-c3ccco3)c(-c3ccco3)c12,2.9,53.8*,0.6,·,27.0
O=C(NC(=S)Nc1cnc2ccccc2c1)c1ccccc1,1.0,1.5,-0.3,-2.6,·
COc1ccc(C(=O)/C=C/c2ccc(OCc3ccccc3)cc2)cc1CSCC(=O)O,3.3,26.0*,-0.2,-4.0,26.8
COc1ccc(C2(O)CCN(CC(=O)Nc3nc(-c4ccccc4)cs3)CC2)cc1,-3.5,-4.2,0.0,-14.5,·
Oc1ccc(C[C@H]2CNC(=S)N2CC2CCCN2C[C@H](Cc2ccccc2)N2C[C@H](Cc3ccc(O)cc3)N(CC3CCCCCC3)C2=S)cc1 (some centres not stated),0.5,48.0*,0.2,75.2,20.6
O=C(c1ccc2c(c1)[nH]c(=S)n1c3ccccc3nc21)N1CCN(c2cccc(Cl)c2)CC1,-0.3,38.8*,0.4,0.8,8.6
NNC(=O)CSc1c(-c2ccccc2)c2cc(Cl)ccc2[nH]c1=O,-0.5,8.5,0.1,·,·
COC/C=C/C1=CC2=CC(=O)C(C)(OC(=O)c3cnc4ccccc4n3)C(=O)C2=CN1c1ccc(OC)cc1 (configuration not stated),2.1,33.3*,0.2,5.3,29.2
Cc1sc(NC(=O)c2cc(-c3ccc(Cl)cc3)nc3ccccc23)c(C(N)=O)c1C,1.4,33.0*,-0.6,28.2,5.9
COc1ccccc1/C=C1/SC(=O)N(CCC(=O)Nc2ccc(S(=O)(=O)Nc3nccs3)cc2)C1=O,-2.8,56.3*,1.3,·,33.4
COc1cc(CN2C(=O)C(CCc3ccccc3)ON=C2c2cnccn2)cc(OC)c1 (configuration not stated),-0.9,-2.9,-0.1,6.1,·
O=C(O)CN1C(=O)C2C3CCC(C3)C2C1=O (configuration not stated),-2.5,0.4,-0.2,-16.9,·

# Assay outcomes (PubChem)
